Assay [1] has as its target T1, Aurora kinase A (Homo sapiens) (UniProt O14965).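 Also: values are mean percent inhibition.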
T1 sequence (whole entry): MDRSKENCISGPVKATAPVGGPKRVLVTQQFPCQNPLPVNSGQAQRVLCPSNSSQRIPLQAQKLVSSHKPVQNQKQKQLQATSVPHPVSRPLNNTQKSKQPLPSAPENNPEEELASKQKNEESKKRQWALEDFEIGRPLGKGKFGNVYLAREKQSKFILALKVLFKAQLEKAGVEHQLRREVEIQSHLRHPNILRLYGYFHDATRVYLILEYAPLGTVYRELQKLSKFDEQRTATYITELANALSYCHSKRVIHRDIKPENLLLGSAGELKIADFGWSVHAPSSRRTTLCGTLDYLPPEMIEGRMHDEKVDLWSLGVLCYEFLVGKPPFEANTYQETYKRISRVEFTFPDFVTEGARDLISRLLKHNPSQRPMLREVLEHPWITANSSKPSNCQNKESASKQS
The conditions noted are these: at 1 µM.

Assay [2] concerns the target Aurora kinase B (Homo sapiens) (UniProt Q96GD4). The conditions noted are these: at 0.1 µM.
The target is the same in assay [3]. The conditions noted are these: at 1 µM.
In assay [4] the target is T2, Aurora kinase C (Homo sapiens) (UniProt Q9UQB9).
T2 sequence (whole entry): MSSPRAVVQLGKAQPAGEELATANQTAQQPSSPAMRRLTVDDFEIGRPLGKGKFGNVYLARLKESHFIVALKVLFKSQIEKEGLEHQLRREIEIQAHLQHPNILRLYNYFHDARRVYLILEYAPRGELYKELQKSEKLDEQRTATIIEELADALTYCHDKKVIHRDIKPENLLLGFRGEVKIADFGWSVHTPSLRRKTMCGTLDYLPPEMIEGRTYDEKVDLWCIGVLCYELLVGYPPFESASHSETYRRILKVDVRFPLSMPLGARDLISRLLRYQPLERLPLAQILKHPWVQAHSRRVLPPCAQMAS
The conditions noted are these: at 0.1 µM.

Assay [5] deals with T2, Aurora kinase C (Homo sapiens). The conditions noted are these: at 1 µM.
Assay [6] addresses Serine/threonine-protein kinase 10 (Homo sapiens) (UniProt O94804). The conditions noted are these: at 0.1 µM.
Assay [7] has the same target. The conditions noted are these: at 1 µM.
Assay [8] concerns the target T3, Mitogen-activated protein kinase kinase kinase kinase 2 (Homo sapiens) (UniProt Q12851).
T3 sequence (whole entry): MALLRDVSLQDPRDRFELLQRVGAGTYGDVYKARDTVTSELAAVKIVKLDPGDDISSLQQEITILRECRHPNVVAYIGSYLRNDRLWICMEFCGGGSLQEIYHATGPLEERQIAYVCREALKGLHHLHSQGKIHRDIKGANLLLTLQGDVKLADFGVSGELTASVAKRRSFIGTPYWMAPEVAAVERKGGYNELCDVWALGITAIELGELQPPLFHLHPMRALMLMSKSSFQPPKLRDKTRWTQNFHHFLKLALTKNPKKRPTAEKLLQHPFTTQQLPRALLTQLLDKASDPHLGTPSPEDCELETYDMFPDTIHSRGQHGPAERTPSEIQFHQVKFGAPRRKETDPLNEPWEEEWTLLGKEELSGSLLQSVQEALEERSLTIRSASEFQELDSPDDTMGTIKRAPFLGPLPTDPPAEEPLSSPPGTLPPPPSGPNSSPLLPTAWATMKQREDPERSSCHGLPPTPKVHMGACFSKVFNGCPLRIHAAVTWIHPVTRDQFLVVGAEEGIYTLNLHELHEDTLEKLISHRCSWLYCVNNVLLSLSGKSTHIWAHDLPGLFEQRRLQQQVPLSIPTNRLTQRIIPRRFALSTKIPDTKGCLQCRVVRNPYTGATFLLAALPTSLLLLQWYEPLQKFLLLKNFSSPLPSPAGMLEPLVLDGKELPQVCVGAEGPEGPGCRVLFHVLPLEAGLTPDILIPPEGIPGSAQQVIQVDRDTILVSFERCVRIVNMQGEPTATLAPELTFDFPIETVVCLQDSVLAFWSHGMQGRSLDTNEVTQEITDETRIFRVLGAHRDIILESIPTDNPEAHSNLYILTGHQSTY
The conditions noted are these: at 0.1 µM.

Assay [9] deals with T3, Mitogen-activated protein kinase kinase kinase kinase 2 (Homo sapiens). The conditions noted are these: at 1 µM.
The target of assay [10] is Mitogen-activated protein kinase kinase kinase kinase 4 (Homo sapiens) (UniProt O95819). The conditions noted are these: at 0.1 µM.
The target is the same in assay [11]. The conditions noted are these: at 1 µM.
Assay [12] addresses Dual specificity mitogen-activated protein kinase kinase 1 (Homo sapiens) (UniProt Q02750). The conditions noted are these: at 0.1 µM.
Assay [13] has the same target. The conditions noted are these: at 1 µM.
Assay [14] addresses Misshapen-like kinase 1 (Homo sapiens) (UniProt Q8N4C8). The conditions noted are these: at 0.1 µM.
Assay [15] has the same target. The conditions noted are these: at 1 µM.
Assay [16] has as its target T4, Serine/threonine-protein kinase 4 (Homo sapiens) (UniProt Q13043).
T4 sequence (whole entry): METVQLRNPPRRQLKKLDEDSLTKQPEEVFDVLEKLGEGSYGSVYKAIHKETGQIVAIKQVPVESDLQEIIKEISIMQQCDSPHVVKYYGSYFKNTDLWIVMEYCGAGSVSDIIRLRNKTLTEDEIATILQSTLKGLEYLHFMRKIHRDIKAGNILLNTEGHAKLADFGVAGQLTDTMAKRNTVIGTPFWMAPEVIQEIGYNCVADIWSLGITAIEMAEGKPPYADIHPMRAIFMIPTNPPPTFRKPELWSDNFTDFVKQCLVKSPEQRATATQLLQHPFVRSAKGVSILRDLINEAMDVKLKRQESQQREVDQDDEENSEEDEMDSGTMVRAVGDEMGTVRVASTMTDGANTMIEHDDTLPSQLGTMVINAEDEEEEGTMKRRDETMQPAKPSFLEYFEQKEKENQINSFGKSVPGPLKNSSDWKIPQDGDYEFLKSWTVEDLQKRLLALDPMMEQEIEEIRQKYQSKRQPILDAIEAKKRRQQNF
The conditions noted are these: at 0.1 µM.

The target in assay [17] is T4, Serine/threonine-protein kinase 4 (Homo sapiens). The conditions noted are these: at 1 µM.
Assay [18] deals with T5, Serine/threonine-protein kinase 3 (Homo sapiens) (UniProt Q13188).
T5 sequence (whole entry): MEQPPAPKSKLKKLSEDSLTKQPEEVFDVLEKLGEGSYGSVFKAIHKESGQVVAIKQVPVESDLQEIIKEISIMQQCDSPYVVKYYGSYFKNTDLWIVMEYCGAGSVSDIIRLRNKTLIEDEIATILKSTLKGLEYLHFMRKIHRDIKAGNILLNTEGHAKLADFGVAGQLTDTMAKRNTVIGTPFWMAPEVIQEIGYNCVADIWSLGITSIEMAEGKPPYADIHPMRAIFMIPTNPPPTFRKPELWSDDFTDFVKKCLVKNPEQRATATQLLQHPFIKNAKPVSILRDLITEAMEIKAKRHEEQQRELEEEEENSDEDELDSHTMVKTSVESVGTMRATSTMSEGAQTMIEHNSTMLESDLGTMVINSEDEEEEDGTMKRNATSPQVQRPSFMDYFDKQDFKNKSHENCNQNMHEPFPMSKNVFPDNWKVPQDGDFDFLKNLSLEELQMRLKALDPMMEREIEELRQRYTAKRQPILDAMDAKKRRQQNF
The conditions noted are these: at 0.1 µM.

Assay [19] deals with T5, Serine/threonine-protein kinase 3 (Homo sapiens). The conditions noted are these: at 1 µM.
Assay [20] concerns the target Serine/threonine-protein kinase 26 (Homo sapiens) (UniProt Q9P289). The conditions noted are these: at 0.1 µM.

Mitogen-activated protein kinase kinase kinase kinase 4 (Homo sapiens), sequence (O95819 2-1239 limits assumed): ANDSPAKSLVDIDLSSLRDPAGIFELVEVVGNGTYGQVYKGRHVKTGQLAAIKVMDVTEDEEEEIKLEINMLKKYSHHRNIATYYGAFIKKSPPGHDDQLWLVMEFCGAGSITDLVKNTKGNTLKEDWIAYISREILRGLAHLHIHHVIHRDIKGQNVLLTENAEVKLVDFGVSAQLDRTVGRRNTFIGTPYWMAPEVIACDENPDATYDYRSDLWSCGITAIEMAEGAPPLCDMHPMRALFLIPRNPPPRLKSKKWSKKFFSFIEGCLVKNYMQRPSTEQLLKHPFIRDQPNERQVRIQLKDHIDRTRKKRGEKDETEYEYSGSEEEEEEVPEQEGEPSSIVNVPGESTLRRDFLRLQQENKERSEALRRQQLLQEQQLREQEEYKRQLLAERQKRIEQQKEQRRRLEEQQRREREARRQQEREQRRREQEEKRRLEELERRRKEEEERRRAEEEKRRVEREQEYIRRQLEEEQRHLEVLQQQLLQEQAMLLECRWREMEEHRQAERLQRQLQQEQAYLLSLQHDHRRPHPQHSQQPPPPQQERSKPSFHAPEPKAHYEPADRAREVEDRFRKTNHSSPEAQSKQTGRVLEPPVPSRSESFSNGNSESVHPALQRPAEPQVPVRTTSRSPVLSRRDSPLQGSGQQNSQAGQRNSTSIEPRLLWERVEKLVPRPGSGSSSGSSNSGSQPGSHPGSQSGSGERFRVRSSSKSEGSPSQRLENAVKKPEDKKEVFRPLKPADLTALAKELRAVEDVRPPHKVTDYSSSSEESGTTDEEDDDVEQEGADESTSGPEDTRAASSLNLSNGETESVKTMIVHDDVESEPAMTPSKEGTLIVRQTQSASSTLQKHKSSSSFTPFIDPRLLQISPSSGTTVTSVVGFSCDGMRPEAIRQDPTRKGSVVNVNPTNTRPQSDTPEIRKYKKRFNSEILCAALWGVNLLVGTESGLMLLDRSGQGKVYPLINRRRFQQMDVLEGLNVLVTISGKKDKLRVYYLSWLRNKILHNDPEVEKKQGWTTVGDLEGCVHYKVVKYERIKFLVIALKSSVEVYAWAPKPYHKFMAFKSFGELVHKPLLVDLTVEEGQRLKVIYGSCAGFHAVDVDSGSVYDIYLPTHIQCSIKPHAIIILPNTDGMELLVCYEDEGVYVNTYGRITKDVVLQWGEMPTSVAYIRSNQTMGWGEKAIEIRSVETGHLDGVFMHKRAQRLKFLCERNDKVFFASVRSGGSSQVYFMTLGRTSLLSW
Serine/threonine-protein kinase 26 (Homo sapiens), sequence (Q9P289 2-416 limits assumed): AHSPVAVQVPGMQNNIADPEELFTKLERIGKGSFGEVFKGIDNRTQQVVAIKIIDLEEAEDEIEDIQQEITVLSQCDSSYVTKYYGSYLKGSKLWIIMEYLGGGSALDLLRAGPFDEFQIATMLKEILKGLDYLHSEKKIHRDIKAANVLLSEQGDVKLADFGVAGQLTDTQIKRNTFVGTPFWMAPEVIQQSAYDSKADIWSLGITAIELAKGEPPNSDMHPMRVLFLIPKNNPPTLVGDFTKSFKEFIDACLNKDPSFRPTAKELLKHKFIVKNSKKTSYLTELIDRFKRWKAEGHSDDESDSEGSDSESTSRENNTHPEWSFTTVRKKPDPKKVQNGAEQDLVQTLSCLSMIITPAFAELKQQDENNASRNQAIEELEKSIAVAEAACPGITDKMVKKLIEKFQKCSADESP
Aurora kinase B (Homo sapiens), sequence (Q96GD4 whole entry): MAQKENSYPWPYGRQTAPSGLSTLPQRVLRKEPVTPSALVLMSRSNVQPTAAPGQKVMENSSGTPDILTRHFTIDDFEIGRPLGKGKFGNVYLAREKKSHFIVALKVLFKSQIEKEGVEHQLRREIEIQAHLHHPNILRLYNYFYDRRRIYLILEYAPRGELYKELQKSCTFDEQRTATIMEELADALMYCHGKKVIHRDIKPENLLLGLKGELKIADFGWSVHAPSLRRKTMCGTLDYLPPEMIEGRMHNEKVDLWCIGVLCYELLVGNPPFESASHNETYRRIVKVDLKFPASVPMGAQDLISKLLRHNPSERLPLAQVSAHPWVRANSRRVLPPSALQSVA
Dual specificity mitogen-activated protein kinase kinase 1 (Homo sapiens), sequence (Q02750 whole entry): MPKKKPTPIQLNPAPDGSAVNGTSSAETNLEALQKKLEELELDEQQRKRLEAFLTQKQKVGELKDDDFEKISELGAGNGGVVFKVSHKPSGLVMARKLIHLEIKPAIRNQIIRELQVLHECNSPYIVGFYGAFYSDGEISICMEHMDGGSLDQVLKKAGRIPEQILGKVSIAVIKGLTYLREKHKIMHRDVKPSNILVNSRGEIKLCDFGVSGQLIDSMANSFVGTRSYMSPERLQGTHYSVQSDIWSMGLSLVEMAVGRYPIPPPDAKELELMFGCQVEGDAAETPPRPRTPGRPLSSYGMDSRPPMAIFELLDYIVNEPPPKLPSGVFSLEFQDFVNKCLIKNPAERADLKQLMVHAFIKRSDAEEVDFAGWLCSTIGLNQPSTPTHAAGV
Misshapen-like kinase 1 (Homo sapiens), sequence (Q8N4C8 whole entry, looked up): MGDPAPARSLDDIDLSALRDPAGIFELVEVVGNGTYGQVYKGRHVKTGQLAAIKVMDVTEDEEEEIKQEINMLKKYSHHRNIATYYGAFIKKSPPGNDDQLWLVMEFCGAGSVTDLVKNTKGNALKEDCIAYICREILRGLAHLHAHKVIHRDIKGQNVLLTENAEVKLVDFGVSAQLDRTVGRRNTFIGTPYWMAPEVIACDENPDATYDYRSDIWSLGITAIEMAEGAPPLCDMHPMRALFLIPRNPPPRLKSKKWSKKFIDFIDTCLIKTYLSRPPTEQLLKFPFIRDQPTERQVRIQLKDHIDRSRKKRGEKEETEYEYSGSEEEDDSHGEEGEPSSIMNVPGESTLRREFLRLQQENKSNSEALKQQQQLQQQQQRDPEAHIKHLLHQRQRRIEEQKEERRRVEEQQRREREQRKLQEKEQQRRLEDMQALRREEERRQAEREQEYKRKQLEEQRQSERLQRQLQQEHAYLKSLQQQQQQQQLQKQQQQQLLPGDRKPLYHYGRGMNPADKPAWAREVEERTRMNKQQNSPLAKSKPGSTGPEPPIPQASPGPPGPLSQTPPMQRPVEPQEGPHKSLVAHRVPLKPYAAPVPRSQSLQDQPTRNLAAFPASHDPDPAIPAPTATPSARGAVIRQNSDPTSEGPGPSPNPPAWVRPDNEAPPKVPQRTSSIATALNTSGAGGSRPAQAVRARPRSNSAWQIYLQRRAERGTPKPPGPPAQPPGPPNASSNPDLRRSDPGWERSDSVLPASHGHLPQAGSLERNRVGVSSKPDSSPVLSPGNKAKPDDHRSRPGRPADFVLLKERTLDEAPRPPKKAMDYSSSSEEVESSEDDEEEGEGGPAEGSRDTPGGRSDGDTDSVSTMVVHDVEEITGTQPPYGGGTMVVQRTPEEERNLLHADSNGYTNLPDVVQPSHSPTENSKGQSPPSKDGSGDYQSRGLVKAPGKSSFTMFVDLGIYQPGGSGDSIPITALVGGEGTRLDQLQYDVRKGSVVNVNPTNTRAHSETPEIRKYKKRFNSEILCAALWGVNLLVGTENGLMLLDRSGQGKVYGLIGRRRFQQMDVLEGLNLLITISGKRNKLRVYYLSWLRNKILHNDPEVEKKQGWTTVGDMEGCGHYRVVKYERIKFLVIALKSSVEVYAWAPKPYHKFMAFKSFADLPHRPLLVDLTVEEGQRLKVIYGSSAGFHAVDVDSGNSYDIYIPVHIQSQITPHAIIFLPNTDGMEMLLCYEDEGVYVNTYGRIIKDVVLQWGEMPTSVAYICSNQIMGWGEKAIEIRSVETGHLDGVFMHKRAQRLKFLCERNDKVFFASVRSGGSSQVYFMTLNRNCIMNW
Serine/threonine-protein kinase 10 (Homo sapiens), sequence (O94804 whole entry, looked up): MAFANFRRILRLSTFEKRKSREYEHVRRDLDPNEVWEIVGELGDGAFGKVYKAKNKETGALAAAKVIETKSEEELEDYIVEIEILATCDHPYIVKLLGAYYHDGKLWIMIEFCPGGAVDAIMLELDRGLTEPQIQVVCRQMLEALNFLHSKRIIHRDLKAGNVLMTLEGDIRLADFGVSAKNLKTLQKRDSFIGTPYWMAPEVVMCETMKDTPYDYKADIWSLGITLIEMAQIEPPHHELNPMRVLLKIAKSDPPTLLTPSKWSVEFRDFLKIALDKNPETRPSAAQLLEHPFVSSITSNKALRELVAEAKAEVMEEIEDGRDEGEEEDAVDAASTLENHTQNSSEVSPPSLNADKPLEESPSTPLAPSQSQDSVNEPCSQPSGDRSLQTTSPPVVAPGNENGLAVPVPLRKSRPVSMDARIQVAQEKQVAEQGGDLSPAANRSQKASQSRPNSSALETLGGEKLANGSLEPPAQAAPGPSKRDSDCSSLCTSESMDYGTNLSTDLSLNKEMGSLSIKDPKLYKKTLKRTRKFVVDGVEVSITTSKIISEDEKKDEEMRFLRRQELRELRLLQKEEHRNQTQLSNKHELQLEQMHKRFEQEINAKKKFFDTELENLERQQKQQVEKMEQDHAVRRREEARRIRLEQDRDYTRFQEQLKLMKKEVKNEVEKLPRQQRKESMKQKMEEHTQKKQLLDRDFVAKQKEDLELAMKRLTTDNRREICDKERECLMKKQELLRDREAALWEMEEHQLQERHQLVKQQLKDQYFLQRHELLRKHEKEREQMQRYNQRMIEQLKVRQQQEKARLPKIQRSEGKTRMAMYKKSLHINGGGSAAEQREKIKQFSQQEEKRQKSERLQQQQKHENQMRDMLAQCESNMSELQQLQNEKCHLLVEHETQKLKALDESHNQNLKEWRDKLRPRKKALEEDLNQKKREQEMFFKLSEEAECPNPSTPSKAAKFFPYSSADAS

One may read the inhibition as the relative decrease from the control value, in per cent. `Cc1cc(O)cc(C)c1/C=C/c1cncc(C(N)=O)c1`: the inhibition in assay [1] is 11.7%; in [2], 2.21%; in assay [3] it was 7.09%; in assay [4], 8.73%; in assay [5], 1.85%; in assay [6] it was 4.97%. Also, the inhibition in assay [7] is 20.2%; in [8], 2.32%; in assay [9] it was 8.96%; in [10] it was 4.83%; in assay [11] it was 13.9%; in assay [12], 2.17%. In addition, the inhibition in assay [13] was found to be 3.39%; in [14] it was 4.8%; in assay [15], 7.34%; in assay [16], 2.44%; in assay [17], 7.28%; in assay [18] it was 2.17%. The inhibition was 4.31% in assay [19] and -0.63% in assay [20].

Take `NS(=O)(=O)c1cccc(N/C=C2\C(=O)Nc3ccccc32)c1`: the inhibition in assay [1] amounted to 47.6%; in assay [2] it was 6.68%; in assay [3], 40.5%; in assay [4] it was 7.7%; in [5] it was 76.7%; in [6], 4.31%. In addition, the inhibition in assay [7] stood at 9.72%; in assay [8], 4.14%; in assay [9], 28.9%; in assay [10], 23.3%; in [11], 78.2%; in [12], 4.87%. For the same compound, the inhibition is 5.35% in assay [13]; 18.4% in assay [14]; 70.2% in assay [15]; 7.24% in assay [16]; 26.1% in assay [17]; 5.78% in [18]. Besides, the inhibition is 21.2% in assay [19] and -1.63% in assay [20].

For `CCOc1ccc2c(-c3ccnc(Nc4cc(OC)cc(C(F)(F)F)c4)n3)cnn2n1`, the inhibition in assay [1] was 13%; in [2], 2.18%; in assay [3] it was 8.92%; in assay [4], 1.08%; in assay [5], 4.09%; in [6], -0.06%. The inhibition in [7] came out at 3.44%; in assay [8] it was 0.08%; in assay [9], 2.69%; in assay [10], 1.85%; in assay [11], 8.47%; in assay [12], 0.11%. Besides, the inhibition in assay [13] is 0.8%; in [14] it was 2.19%; in assay [15], 6.36%; in assay [16], 0.03%; in [17] it was 1.83%; in assay [18], -0.19%. The inhibition in assay [19] turned out to be 2.45%; in [20], 1.73%.

With `COC(=O)Nc1nc2ccc(Oc3ccc(NC(=O)Nc4cc(C(F)(F)F)ccc4F)cc3)cc2s1`, the inhibition in [1] worked out at 7.02%; in assay [2], 5.4%; in assay [3] it was 30.8%; in assay [4], 9.05%; in assay [5], 50.4%; in [6] it was 24.5%. For the same compound, the inhibition was 55.4% in [7]; 10.7% in [8]; 28.6% in [9]; 2.18% in [10]; 8.34% in assay [11]; 0.28% in [12]. For the same compound, the inhibition in [13] was 1.52%; in [14], 2.27%; in [15], 6.19%; in assay [16], -0.61%; in assay [17], -1.63%; in [18] it was -0.86%. In addition, the inhibition in assay [19] was -0.3%; in [20], 0.45%.

For the compound `NC(=O)c1ccc2c(-c3ccnc(NCCCO)n3)c(-c3ccc(F)cc3)nn2c1`, the inhibition is 3.29% in [1]; 2.54% in assay [2]; 0.26% in assay [3]; 0.74% in assay [4]; 6.84% in [5]; 5.04% in assay [6]. For the same compound, the inhibition in [7] worked out at 12.3%; in assay [8] it was 1.47%; in [9], 7.29%; in assay [10], 9.85%; in [11], 51.7%; in [12] it was 6.94%. In addition, the inhibition in assay [13] was 13.2%; in assay [14], 10.1%; in [15], 35.5%; in assay [16], 4.48%; in assay [17] it was 5.36%; in assay [18] it was 4.28%. Moreover, the inhibition in [19] is 4.67%; in assay [20] it was -2.37%.

Consider `Cc1nnc(-c2cccc(-c3ccc(C(=O)NCC4CC4)cc3)c2)o1`, for which the inhibition in [1] is 7.79%; in assay [2] it was 3.21%; in assay [3], 3.09%; in assay [4], 1.3%; in assay [5], -4.74%; in [6], 6.23%. Also, the inhibition in assay [7] came to 7.39%; in [8], 1.46%; in assay [9], 3.14%; in assay [10], 7.44%; in assay [11], 14.1%; in assay [12], 8.77%. Further, the inhibition in assay [13] is 4.7%; in assay [14], 7.95%; in [15], 14.7%; in assay [16], 8.49%; in [17], 9.93%; in [18], 10.6%. Moreover, the inhibition in assay [19] is 10.4%; in [20], -0.42%.

Turning to `CCn1c(-c2nonc2N)nc2cncc(C(=O)NCCNC)c21`, the inhibition stood at 5.14% in assay [1]; 2.77% in [2]; 1.83% in assay [3]; 0.6% in [4]; 5.56% in [5]; 11.8% in assay [6]. For the same compound, the inhibition in assay [7] came out at 18%; in assay [8] it was 0.67%; in [9], 3.62%; in assay [10], 4.46%; in assay [11], 11.3%; in [12], 4.81%. The inhibition in [13] was found to be 3.62%; in [14], 7.39%; in assay [15] it was 10.8%; in assay [16], 3.84%; in assay [17], 6.56%; in assay [18], 5.96%. The results for the inhibition in assay [19] and in assay [20] were 7.27% and -3.72%, respectively.

For the origin of these results see ChEMBL document CHEMBL1961873, “Compounds: GSK PKIS; Assays: Nanosyn kinase panel” (2012).
